The source of these data is PubChem BioAssay.

A short description of test [1]: compound effects on lung adenocarcinoma cell viability – A549, calcein-AM fluorescence, 48 h, basal, profiling panel (AID 1162). Note: test concentration not given here. To be noted: higher = more signal.
The nature of test [2]: compound effects on differentiated 3T3-L1 adipocyte viability – cell-based, 3T3-L1 adipocytes, calcein-AM fluorescence, 48 h, basal, profiling panel (AID 1163). Note: test concentration not given here. To be noted: 3T3-L1 adipocytes viability, higher = more signal.
Test [3] in a line: compound effects on hepatocellular carcinoma cell viability – HepG2, calcein-AM fluorescence, 48 h, basal, profiling panel (AID 1164). Note: test concentration not given here. The note with it: higher = more signal.
Test [4] in a line: compound effects on multiple myeloma cell viability – MM1S, calcein-AM fluorescence, 48 h, basal, profiling panel (AID 1165).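 Note: viability of MM1S multiple myeloma cells under basal unstimulated conditions; test concentration not given here.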 The note with it: higher = more signal.
The nature of test [5]: calcein-AM signal in unstimulated myeloma cells – cell-based, calcein-AM fluorescence, 48 h, PK04 Diversity Set, profiling panel (AID 1166).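 Note: cells grown under basal conditions without added stimulus; test concentration not given here.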 The note with it: RPMI8226 myeloma viability, higher = more signal.
A short description of test [6]: JC-1 mitochondrial signal, unstimulated HepG2 cells – cell-based, JC-1 fluorescence, 24 h, 100 nL compound, profiling panel (AID 1167). Note: test concentration not given here. The note with it: HepG2 mitochondrial potential, higher = more signal.
Test [7] can be described thus: JC-1 mitochondrial signal, unstimulated adipocytes – cell-based, JC-1 fluorescence, 3T3-L1 adipocytes, 24 h, 100 nL compound, profiling panel (AID 1168). Note: test concentration not given here. The note with it: JC-1 mitochondrial fluorescence, higher = more signal, called active from +8 up or from −8 down.
The nature of test [8]: JC-1 mitochondrial signal, unstimulated myeloma cells – cell-based, JC-1 fluorescence, RPMI8226, 24 h, 100 nL compound, profiling panel (AID 1169). Note: test concentration not given here. The note with it: JC-1 mitochondrial potential fluorescence, higher = more signal.
Test [9] in a line: JC-1 mitochondrial signal, unstimulated MM1S myeloma – cell-based, JC-1 fluorescence, 24 h, 100 nL compound, profiling panel (AID 1170). Note: test concentration not given here. The note with it: MM1S mitochondrial potential, higher = more signal.
The nature of test [10]: resazurin metabolic signal in A549 cells – cell-based, resazurin fluorescence, 24 h, PK04 Diversity Set, profiling panel (AID 1171). Note: test concentration not given here. To be noted: A549 viability, higher = more signal, called active from +8 up or from −8 down. A general note: The colour change of resazurin is a common sign of viable cells or microbes.
A short description of test [11]: resazurin metabolic signal in HepG2 cells – cell-based, resazurin fluorescence, 24 h, PK04 Diversity Set, profiling panel (AID 1172). Note: test concentration not given here. The note with it: HepG2 viability, higher = more signal.
The nature of test [12]: budding yeast growth changes without added modifier – OD600, strain BY4716, 24 h, basal condition, primary screen (AID 1173). The note with it: S. cerevisiae BY4716 growth, OD600, 24 h; higher = more signal, called active from +8 up or from −8 down.
Test [13] can be described thus: viability profiling in MM1S myeloma cells – cell-based, resazurin fluorescence, basal, 24 h, PK04 Diversity Set, profiling panel (AID 1174). Note: test concentration not given here. The note with it: higher = more signal, called active from +8 up or from −8 down.
Test [14] addresses Dihydroorotate dehydrogenase (quinone), mitochondrial (Plasmodium falciparum (isolate 3D7)) (UniProt Q08210). The test is described as follows: inhibition of P. falciparum DHODH – biochemical, C-terminal His tag, absorbance 600 nm, primary screen (AID 1175).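 Note: recombinant parasite enzyme with a five histidine tag at its C terminus; test concentration not given here.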 To be noted: PfDHODH enzyme, DCIP absorbance 600 nm; higher = more signal, called active from +8 up or from −8 down.
Test [15] in a line: inhibition of PAO1 biofilm formation – strain PAO1, LB-PBS medium, absorbance 600 nm, primary screen (AID 1176). Note: test concentration not given here. The note with it: P. aeruginosa PAO1 growth/biofilm, A600, 12 h; higher = more signal.
The nature of test [16]: growth modulation of vineyard yeast isolate – strain RM11-1a, OD600, basal, 24 h, primary screen (AID 1177).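 Note: cultures grown under basal conditions with no added stressor; test concentration not given here.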 The note with it: S. cerevisiae RM11-1a growth, OD600, 24 h; higher = more signal, called active from +8 up or from −8 down.
The nature of test [17]: growth of efflux-deficient E. coli DRC39 – strain DRC39, OD650, 24 h, E. coli filamentation inducers, primary screen (AID 1178).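 Note: growth measured as culture turbidity by optical density at 650 nm; test concentration not given here.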 To be noted: E. coli DRC39 acrAB, higher = more signal, called active from +8 up or from −8 down.
The nature of test [18]: growth of efflux-deficient E. coli DRC39 – strain DRC39, OD650, 48 h, E. coli filamentation inducers, primary screen (AID 1179).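 Note: screen aims at cell division blockers that make cells filament.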 To be noted: E. coli DRC39 delta-acrAB growth, higher = more signal, called active from +8 up or from −8 down.
Test [19] is described as follows: viability profiling in RPMI8226 myeloma cells – cell-based, resazurin fluorescence, basal, 24 h, PK04 Diversity Set, profiling panel (AID 1180).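 Note: RPMI8826 multiple myeloma cell line at 5000 cells per well; test concentration not given here.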 To be noted: higher = more signal.
The target in test [20] is E3 ubiquitin-protein ligase XIAP (Homo sapiens) (UniProt P98170). The test is described as follows: small molecules binding XIAP protein – biophysical, small-molecule microarray, fluorescence 635 nm, primary screen (AID 1181).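 Note: score merges 667 nm emission and signal to noise over triplicate slides.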 The note with it: higher = more signal.
Sequence of E3 ubiquitin-protein ligase XIAP (Homo sapiens) (P98170 whole entry, looked up): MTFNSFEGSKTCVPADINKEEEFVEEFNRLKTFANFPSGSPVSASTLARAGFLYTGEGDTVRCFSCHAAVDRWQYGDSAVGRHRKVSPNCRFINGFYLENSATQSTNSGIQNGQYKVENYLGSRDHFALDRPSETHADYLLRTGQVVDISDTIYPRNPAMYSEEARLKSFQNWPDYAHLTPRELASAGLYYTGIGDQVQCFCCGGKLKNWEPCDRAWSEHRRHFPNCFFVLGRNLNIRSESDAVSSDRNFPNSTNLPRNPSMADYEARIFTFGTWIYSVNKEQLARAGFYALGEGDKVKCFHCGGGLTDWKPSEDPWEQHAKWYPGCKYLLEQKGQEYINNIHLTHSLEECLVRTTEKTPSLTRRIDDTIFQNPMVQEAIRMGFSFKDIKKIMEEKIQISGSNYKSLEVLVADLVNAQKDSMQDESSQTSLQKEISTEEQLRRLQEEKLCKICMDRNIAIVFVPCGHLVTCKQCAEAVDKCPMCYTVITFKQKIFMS

Activity calls are given as the source filed them. Unless noted, the rule behind the calls is not given here.

Sequence of Dihydroorotate dehydrogenase (quinone), mitochondrial (Plasmodium falciparum (isolate 3D7)) (Q08210 whole entry, looked up): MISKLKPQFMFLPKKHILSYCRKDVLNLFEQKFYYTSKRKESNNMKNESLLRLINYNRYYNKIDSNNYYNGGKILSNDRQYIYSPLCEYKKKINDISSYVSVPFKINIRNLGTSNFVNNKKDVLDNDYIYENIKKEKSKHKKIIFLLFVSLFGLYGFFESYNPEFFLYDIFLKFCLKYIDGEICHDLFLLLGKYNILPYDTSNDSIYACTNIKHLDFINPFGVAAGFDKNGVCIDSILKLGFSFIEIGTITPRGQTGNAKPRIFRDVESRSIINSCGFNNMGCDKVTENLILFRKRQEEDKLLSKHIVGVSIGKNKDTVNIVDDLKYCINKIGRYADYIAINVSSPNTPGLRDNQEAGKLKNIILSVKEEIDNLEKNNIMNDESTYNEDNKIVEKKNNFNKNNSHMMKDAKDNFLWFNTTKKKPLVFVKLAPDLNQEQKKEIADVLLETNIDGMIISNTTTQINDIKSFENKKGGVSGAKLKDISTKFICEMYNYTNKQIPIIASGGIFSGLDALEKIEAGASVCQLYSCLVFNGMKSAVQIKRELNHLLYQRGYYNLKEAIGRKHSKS

In the case of `C=C(COC)/C(=C/C[C@H](OC(=O)c1ccncc1)c1ccc(OCCO)cc1)c1cc(C(=O)OC)ccc1OC`, the z-score in test [1] is -0.313; in test [2], 1.7; in [3] it was -0.842; in [4], -1.18; in test [5], -0.443; in [6] it was 1.37. The z-score in test [7] was -0.4 (inactive); in [8], 0.368; in [9], 0.0527; in [10], 1.29 (inactive); in test [11], 0.672; in [12], 0.194 (inactive). The z-score was -0.163 (inactive) in [13]; -0.505 (inactive) in [15]; -0.402 (inactive) in test [16]; -0.0988 (inactive) in [17]; 0.33 (inactive) in test [18]; -0.316 in [19]. Moreover, the figures for the composite z-score in [14] and in [20] were -1.46 (inactive) and 0.177, respectively.

For the compound `[N-]=[N+]=NCc1ccccc1[C@H]1OC(c2ccc(OCCCO)cc2)=N[C@@]1(Cc1ccccc1)C(=O)N1CCOCC1`, the z-score in [1] is 0.281; in test [2], 0.491; in [3], 0.556; in [4], -1.45; in test [5], -1.11; in test [6], 0.213. The z-score in [7] is -1.67 (inactive); in [8], -0.887; in test [9] it was 0.35; in [10], 1.56 (inactive); in test [11], 1.35; in test [12], -2.25 (inactive). The z-score in test [13] was -0.0295 (inactive); in test [15] it was 0.841 (inactive); in test [16], 0.176 (inactive); in [17], -0.0844 (inactive); in [18], -1 (inactive); in test [19], 0.349. The figures for the composite z-score in test [14] and in test [20] were 0.222 (inactive) and 0.0578, respectively.

As to `CN1C=C(C(=O)OCCS(C)(=O)=O)C(C(=O)OCCS(C)(=O)=O)=CC(CCCO)=CC1c1ccc(CN2CCCC2)cc1` (stereo not given), the z-score is 1.46 in [1]; -2.48 in test [2]; 1.81 in test [3]; 0.101 in [4]; -0.268 in test [5]; 1.82 in test [6]. The z-score in test [7] was -0.469 (inactive); in test [8], 1.33; in [9], -0.394; in test [10] it was 0.0251 (inactive); in [11], -0.533; in test [12], -2.02 (inactive). Moreover, the z-score in test [13] was 0.0555 (inactive); in [15], 0.719 (inactive); in [16], 0.27 (inactive); in test [17], 0.364 (inactive); in test [18] it was 0.121 (inactive); in test [19] it was 0.274. Moreover, the composite z-score is -0.379 (inactive) in test [14] and -0.0525 in [20].

With `Cc1c(NC(=O)/C(C#N)=C/c2ccc(Cl)cc2)c(=O)n(-c2ccccc2)n1C`, the z-score in [1] is 1.48; in test [2] it was 0.22; in [3] it was 0.115; in test [4] it was 0.69; in [5], -2.03; in test [6], 0.497. For the same compound, the z-score in test [7] is 0.585 (inactive); in [8], -0.0999; in [9], -0.512; in test [10], -0.354 (inactive); in test [11], 0.244; in test [12], -0.429 (inactive). Besides, the z-score in test [13] was 0.103 (inactive); in test [15], 0.888 (inactive); in test [16], -0.704 (inactive); in test [17], 1.43 (inactive); in test [18], 1.5 (inactive); in test [19] it was -0.345. Also, the composite z-score is -2.14 (inactive) in [14] and -0.0871 in test [20].

`C=CCC(OC(C)=O)[C@@H]1[C@@H](N(Cc2ccc(-c3ccccc3)cc2)C(=O)c2ccc(C)cc2)c2cc(OCCCO)ccc2N1C(=O)c1ccc2ccccc2c1` (stereo not given in full): the z-score in [1] was 2.26; in [2], 0.558; in test [3], 1.71; in test [4], 0.697; in [5] it was -0.481; in [6], 3.18. Also, the z-score was -0.379 (inactive) in [7]; 0.0174 in test [8]; 0.593 in test [9]; 0.864 (inactive) in test [10]; -0.643 in [11]; -0.766 (inactive) in test [12]. Moreover, the z-score in [13] was 1.12 (inactive); in test [15] it was -0.0877 (inactive); in test [16], -1.99 (inactive); in test [17], 0.406 (inactive); in [18] it was 0.67 (inactive); in test [19], 1.36. Moreover, the composite z-score in test [14] is -1.55 (inactive); in test [20], -0.0357.

Take `CC(C)CNC(=O)[C@@]1(C)c2ccccc2C(=O)N(Cc2cc(F)cc(C(F)(F)F)c2)[C@H]1c1ccc(CO)cc1`: the z-score in [1] is -0.0148; in test [2], 1.32; in test [3], -0.49; in [4] it was 0.545; in test [5], 0.594; in test [6] it was 0.455. The z-score in [7] is -0.175 (inactive); in test [8], -0.638; in test [9], 0.0607; in test [10], 0.906 (inactive); in test [11], -0.201; in test [12], -0.3 (inactive). The z-score in test [13] was 0.919 (inactive); in [15] it was 1.22 (inactive); in test [16] it was -0.167 (inactive); in test [17] it was 0.167 (inactive); in [18] it was 0.137 (inactive); in test [19] it was 0.489. The composite z-score in [14] is -0.0555 (inactive); in test [20] it was -0.208.

In the case of `CCCCCN1CC=CC23O[C@@H]4C=CCOC(=O)[C@@H]4[C@H]2C(=O)N(CCCCCO)[C@@H]3C1=O` (stereo not given in full), the z-score in [1] is -0.438; in test [2], -0.28; in test [3], -1.03; in test [4] it was 1.27; in [5] it was -1.6; in [6], -0.012. The z-score in test [7] was 0.211 (inactive); in test [8], 0.85; in test [9], 0.876; in test [10], -0.0947 (inactive); in [11], 0.773; in test [12] it was -0.284 (inactive). The z-score is -0.295 (inactive) in test [13]; 0.441 (inactive) in test [15]; -0.196 (inactive) in [16]; -0.151 (inactive) in test [17]; -0.352 (inactive) in test [18]; 0.0715 in test [19]. The composite z-score in [14] is -1.09 (inactive); in [20], -0.244.

Take `COCCn1c(C(=O)N2CCCC2)cc2c1C[C@H]1CN(C(=O)c3ccccc3)[C@@](Cc3ccccc3)(C(=O)OC)[C@@H]21`: the z-score in test [1] was -1.94; in [2], -0.239; in [3], -0.768; in test [4], 0.0841; in [5] it was -1.37; in test [6], 0.678. In addition, the z-score was -0.416 (inactive) in [7]; -0.803 in [8]; -0.688 in [9]; -0.0413 (inactive) in [10]; -0.171 in test [11]; 0.859 (inactive) in test [12]. The z-score was -0.738 (inactive) in test [13]; 0.535 (inactive) in test [15]; 1.41 (inactive) in test [16]; -0.16 (inactive) in [17]; -0.0447 (inactive) in [18]; -0.923 in [19]. Also, the values for the composite z-score in test [14] and in test [20] were 0.132 (inactive) and 0.369, respectively.

Turning to `[N-]=[N+]=NCc1ccccc1C[C@@]1(C(=O)O)N=C(c2ccc(OCCCO)cc2)O[C@@H]1c1ccccc1CN=[N+]=[N-]`, the z-score in test [1] was 0.737; in test [2], 0.2; in test [3], 0.0664; in test [4], -0.274; in test [5], -2.21; in [6] it was -0.168. The z-score is -0.186 (inactive) in test [7]; -0.477 in test [8]; -0.824 in test [9]; 0.855 (inactive) in test [10]; 1.86 in [11]; -4 (inactive) in [12]. Besides, the z-score in [13] is 0.781 (inactive); in test [15], -0.608 (inactive); in test [16] it was -0.916 (inactive); in test [17], 0.274 (inactive); in test [18], 0.697 (inactive); in test [19] it was 1.03. The composite z-score is -1.62 (inactive) in test [14] and 0.209 in [20].
